The source of these data is PubChem BioAssay (EPA / NIEHS).

The AC50 is the concentration giving half of the maximal activity seen.

Assay [1] addresses CCAAT/enhancer-binding protein beta (Homo sapiens) (UniProt P17676). Put plainly: ATG_C_EBP_CIS: Attagene CIS-FACTORIAL HepG2 Assay for human CCAAT/Enhancer Binding Protein (C/EBP) beta (AID 2282927). Particulars: HepG2 Attagene cis-factorial transcription factor reporter; actives raise or lower the signal. The gist of the method:
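HepG2 transiently transfected with multiplexed reporter units under cis-regulatory promoters reporting endogenous C/EBPb activity. After 24 h exposure, reporter mRNA assayed by RT-PCR, fluorescent labelling, HpaI digestion and capillary electrophoresis; bidirectional fitting versus DMSO.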

The nature of assay [2]: ATG_DR4_LXR_CIS: Attagene CIS-FACTORIAL HepG2 Assay for human Liver X Receptor (LXR), DR4 submotif (AID 2282929). Particulars: HepG2 Attagene DR4 cis-reporter, mRNA transcription; actives raise or lower the signal. The gist of the method: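 Total RNA from 24 h-treated, MRTU-transfected HepG2 cells underwent reverse transcription, PCR, fluorescent primer extension and restriction digestion before capillary electrophoresis. Both increases and decreases in reporter signal were fitted against DMSO.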

A short description of assay [3]: ATG_AP_2_CIS: Attagene CIS-FACTORIAL HepG2 Assay for human Activator Protein 2 (AP-2) (AID 2282932). Conditions: HepG2 AP-2 cis-reporter, Attagene transcription factor profiling; actives raise or lower the signal. The gist of the method: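 Liver-derived HepG2 line, cis-reporter system measuring endogenous factors; 24 h dosing; reporter mRNA detected by fluorescent RT-PCR and capillary electrophoresis.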

The target in assay [4] is Transcription factor E2F1 (Homo sapiens) (UniProt Q01094). Put plainly: ATG_E2F_CIS: Attagene CIS-FACTORIAL HepG2 Assay for human E2F Transcription Factor 1 (AID 2282935). Conditions: HepG2 Attagene cis-reporter, E2F reporter RNA transcripts; actives raise or lower the signal. The gist of the method: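 Liver-derived HepG2 cells expressing transfected promoter-driven reporter units received test chemical for 24 hours. Signal gains or losses were fitted bidirectionally against DMSO.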

Assay [5] can be described thus: ATG_E_Box_CIS: Attagene CIS-FACTORIAL HepG2 Assay for human Enhancer Box (E-box) (AID 2282936). Particulars: HepG2 E-box cis-reporter transcription, actives raise or lower the signal. In short, it runs like this: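 In this cell-based setup, HepG2 cells bearing transfected promoter-driven reporter units were exposed to chemicals for 24 h; reporter transcripts were amplified, 6-FAM-labelled, cut with HpaI and sized by capillary electrophoresis.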

A short description of assay [6]: ATG_M_19_CIS: Attagene CIS-FACTORIAL HepG2 Assay for M19 Transcription Factor (Internal Marker) (AID 2282939). Conditions: HepG2 Attagene CIS-FACTORIAL M19 internal marker reporter; actives raise or lower the signal. In short, it runs like this: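 Chemical-treated HepG2 (24 h) with MRTU constructs; reporter transcripts detected by fluorescent RT-PCR fragment analysis on capillary electrophoresis. Internal background marker, DMSO as baseline.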

Assay [7] can be described thus: ATG_GLI_CIS: Attagene CIS-FACTORIAL HepG2 Assay for human Zinc Finger Protein GLI1 (AID 2282945). Particulars: HepG2, Attagene cis-factorial reporter mRNA, GLI element; actives raise or lower the signal. The gist of the method:
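Transiently transfected HepG2 cells report endogenous transcription factor activity via cis-element-driven reporter units. After 24 h compound exposure, reporter mRNA was measured by RT-PCR with capillary electrophoresis; bidirectional fitting against DMSO baseline.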

Assay [8] can be described thus: ATG_ISRE_CIS: Attagene CIS-FACTORIAL HepG2 Assay for human Interferon Regulatory Factor 1 (IRF1) binding to an Interferon-Stimulated Response Element (ISRE) (AID 2282948). Particulars: HepG2 ISRE cis-reporter (Attagene), mRNA transcription readout; actives raise or lower the signal. In short, it runs like this: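 Endogenous transcription factor activity read as reporter transcript abundance via RT-PCR and capillary electrophoresis. HepG2 cells transiently transfected, 24 h chemical exposure. Gain or loss fitted against DMSO baseline.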

The nature of assay [9]: ATG_M_32_CIS: Attagene CIS-FACTORIAL HepG2 Assay for M32 Transcription Factor (Internal Marker) (AID 2282949).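 Further: background control marker of the multiplexed CIS panel rather than a real target.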 Conditions: HepG2 Attagene cis-factorial M32 reporter, mRNA; actives raise or lower the signal. The gist of the method: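 HepG2 transfectants (cis-regulated reporter transcription units) dosed 24 h. Reporter mRNA by RT-PCR plus CE, analysed as gain or loss relative to DMSO.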

Assay [10] in a line: ATG_PXRE_CIS: Attagene CIS-FACTORIAL HepG2 Assay for human Pregnane X Receptor Element (PXRE) (AID 2282957). Conditions: HepG2 Attagene CIS-FACTORIAL PXRE reporter, mRNA; actives raise or lower the signal. In short, it runs like this:
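Bidirectional activity, baselined to DMSO, derived from reporter mRNA fluorescence (RT-PCR plus capillary electrophoresis) in HepG2 cells bearing cis-promoter reporter units, 24 h exposure.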

Assay [11] in a line: ATG_Sox_CIS: Attagene CIS-FACTORIAL HepG2 Assay for human SRY-box transcription factor (SOX) (AID 2282960). Conditions: HepG2 Attagene cis-factorial SOX reporter, mRNA; actives raise or lower the signal. The gist of the method:
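HepG2, cis reporter units, 24 h exposure. Reporter mRNA: RT-PCR → FAM labelling → HpaI → CE fluorescence. Bidirectional fit vs DMSO.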

The target in assay [12] is Transcription factor Sp1 (Homo sapiens) (UniProt P08047). The experiment in a line: ATG_Sp1_CIS: Attagene CIS-FACTORIAL HepG2 Assay for human Specificity Protein 1 (Sp1) (AID 2282961). Conditions: HepG2 Sp1 cis-reporter transcription, actives raise or lower the signal. The gist of the method: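 Liver-derived HepG2 cells, cis-element reporter library, 24 h treatment; RNA isolated, cDNA amplified with reporter-specific primers, FAM-labeled fragments sized on capillary analyzer. DMSO baseline, bidirectional curve fit.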

Assay [13] deals with Signal transducer and activator of transcription 3 (Homo sapiens) (UniProt P40763). The experiment in a line: ATG_STAT3_CIS: Attagene CIS-FACTORIAL HepG2 Assay for human Signal Transducer and Activator of Transcription 3 (STAT3) (AID 2282963). Conditions: HepG2, Attagene cis-factorial STAT3 reporter transcription; actives raise or lower the signal. The gist of the method: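 Fluorescence intensity of 6-FAM-labelled reporter fragments, separated by capillary electrophoresis after RT-PCR, gave the signal. Cells were HepG2 transfected with cis-element reporter units and treated 24 h; fitting was bidirectional relative to DMSO.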

Assay [14] can be described thus: ATG_TA_CIS: Attagene CIS-FACTORIAL HepG2 Assay for human TA Basal Promoter (AID 2282964). Particulars: HepG2 Attagene CIS-factorial TA basal promoter reporter; actives raise or lower the signal. The gist of the method: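 Background internal-marker endpoint from a 52-component HepG2 cis-reporter panel. Cells treated 24 h; reporter transcripts quantified via RT-PCR and CE fluorescence against DMSO baseline.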

The nature of assay [15]: ATG_TCF_b_cat_CIS: Attagene CIS-FACTORIAL HepG2 Assay for human T-Cell-Factor with beta-catenin (TCF/b-cat) (AID 2282965). Particulars: HepG2 TCF/beta-catenin cis-reporter transcription, actives raise or lower the signal. In short, it runs like this:
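HepG2 cells transiently transfected with cis-promoter-driven multiplexed reporter units; reporter mRNA measured 24 h after dosing by RT-PCR, FAM labelling, HpaI digestion and capillary electrophoresis. Bidirectional fitting relative to DMSO baseline.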

Assay [16] can be described thus: ATG_TAL_CIS: Attagene CIS-FACTORIAL HepG2 Assay for human TAL Basal Promoter (AID 2282966).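 Further: background control endpoint measuring basal TAL promoter reporter mRNA not a specific factor.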 Conditions: HepG2 Attagene cis-factorial TAL promoter reporter; actives raise or lower the signal. In short, it runs like this:
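Human hepatoma HepG2 cells, transfected with promoter-regulated reporter units, were treated 24 h. Reporter transcript levels, measured through RT-PCR and capillary electrophoresis, were fitted for gain or loss relative to DMSO.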

For assay [17], the target named is X-box-binding protein 1 (Homo sapiens) (UniProt P17861). The experiment in a line: ATG_Xbp1_CIS: Attagene CIS-FACTORIAL HepG2 Assay for human X-box Binding Protein 1 (XBP1) (AID 2282972). Particulars: HepG2 XBP1 cis-element reporter, Attagene multiplex; actives raise or lower the signal. In short, it runs like this: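 Reporter transcripts were quantified by RT-PCR with fluorescent primer extension and capillary electrophoresis after 24 h chemical exposure. Cells: transiently transfected HepG2 carrying cis-regulated reporter constructs; data fitted bidirectionally relative to DMSO.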

For assay [18], the target named is Transcriptional activator Myb (Homo sapiens) (UniProt P10242). The experiment in a line: ATG_Myb_CIS: Attagene CIS-FACTORIAL HepG2 Assay for human Myeloblastosis (Myb) Proto-Oncogene Transcription Factor (AID 2282986). Conditions: HepG2 Attagene CIS-FACTORIAL Myb reporter transcription; actives raise or lower the signal. The gist of the method: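 After 24 h of compound dosing, total RNA from transfected HepG2 cells is reverse-transcribed and the reporter sequences amplified, labeled and separated by capillary electrophoresis. Values come from bidirectional fitting against DMSO.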

Assay [19] addresses Myc proto-oncogene protein (Homo sapiens) (UniProt P01106). Put plainly: ATG_Myc_CIS: Attagene CIS-FACTORIAL HepG2 Assay for human Myelocytomatosis (Myc) Proto-Oncogene Transcription Factor (AID 2282990). Conditions: HepG2, Attagene cis-reporter transcription factor activity; actives raise or lower the signal. The gist of the method: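 Transiently transfected HepG2 cells bearing cis-promoter reporter units for endogenous transcription factors; 24 h exposure. Reporter mRNA measured by RT-PCR, 6-FAM primer extension, HpaI cut and capillary electrophoresis; bidirectional fit relative to DMSO.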

A short description of assay [20]: ATG_Oct_MLP_CIS: Attagene CIS-FACTORIAL HepG2 Assay for human Octamer-Binding Transcription Factor (Oct) (AID 2282993). Particulars: HepG2 Attagene cis-factorial Oct reporter, mRNA; actives raise or lower the signal. In short, it runs like this: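 Using HepG2 cells bearing transfected cis-reporter constructs, mRNA induction was read after 24 h by fluorescent RT-PCR and capillary electrophoresis, with DMSO defining baseline for gain- or loss-of-signal fits.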

Activity calls are given as the source filed them. How the source made its calls: active means hit-call score of the fitted dose curve at least 0.9, where 1 is the maximum; inactive means score below 0.9.

Chain of X-box-binding protein 1 (Homo sapiens) (P17861 whole entry, looked up): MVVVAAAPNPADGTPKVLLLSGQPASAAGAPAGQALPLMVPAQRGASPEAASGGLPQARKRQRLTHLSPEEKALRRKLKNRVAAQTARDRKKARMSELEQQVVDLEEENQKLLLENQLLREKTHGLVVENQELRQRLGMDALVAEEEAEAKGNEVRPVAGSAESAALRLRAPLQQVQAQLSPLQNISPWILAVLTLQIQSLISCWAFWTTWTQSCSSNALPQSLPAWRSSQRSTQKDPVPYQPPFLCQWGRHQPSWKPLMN
Chain of CCAAT/enhancer-binding protein beta (Homo sapiens) (P17676 whole entry, looked up): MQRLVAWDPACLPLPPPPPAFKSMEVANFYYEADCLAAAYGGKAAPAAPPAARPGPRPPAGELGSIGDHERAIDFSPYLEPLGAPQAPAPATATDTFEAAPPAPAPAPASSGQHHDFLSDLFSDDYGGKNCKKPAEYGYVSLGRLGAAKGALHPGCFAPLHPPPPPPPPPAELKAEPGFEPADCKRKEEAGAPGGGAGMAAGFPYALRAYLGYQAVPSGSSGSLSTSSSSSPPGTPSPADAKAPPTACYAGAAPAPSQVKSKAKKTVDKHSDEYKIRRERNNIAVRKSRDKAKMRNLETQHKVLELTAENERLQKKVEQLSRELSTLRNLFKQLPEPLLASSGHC
Chain of Transcriptional activator Myb (Homo sapiens) (P10242 whole entry, looked up): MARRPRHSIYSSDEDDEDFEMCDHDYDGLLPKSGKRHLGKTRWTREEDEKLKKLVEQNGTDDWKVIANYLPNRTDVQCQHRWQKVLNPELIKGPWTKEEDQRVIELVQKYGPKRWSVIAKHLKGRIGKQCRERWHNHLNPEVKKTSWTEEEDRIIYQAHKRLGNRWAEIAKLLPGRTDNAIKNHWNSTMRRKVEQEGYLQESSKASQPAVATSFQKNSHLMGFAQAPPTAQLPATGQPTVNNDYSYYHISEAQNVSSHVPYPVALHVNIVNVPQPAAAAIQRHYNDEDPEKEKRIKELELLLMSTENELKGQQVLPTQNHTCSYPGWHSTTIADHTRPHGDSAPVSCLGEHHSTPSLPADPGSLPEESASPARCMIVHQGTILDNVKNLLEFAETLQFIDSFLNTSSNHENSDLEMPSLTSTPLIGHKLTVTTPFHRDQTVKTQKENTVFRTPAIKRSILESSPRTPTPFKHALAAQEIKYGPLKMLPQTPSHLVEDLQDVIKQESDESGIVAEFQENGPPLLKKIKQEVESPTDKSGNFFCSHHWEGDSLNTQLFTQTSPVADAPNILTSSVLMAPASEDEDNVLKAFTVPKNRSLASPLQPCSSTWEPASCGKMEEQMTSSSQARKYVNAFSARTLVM
Chain of Transcription factor E2F1 (Homo sapiens) (Q01094 whole entry, looked up): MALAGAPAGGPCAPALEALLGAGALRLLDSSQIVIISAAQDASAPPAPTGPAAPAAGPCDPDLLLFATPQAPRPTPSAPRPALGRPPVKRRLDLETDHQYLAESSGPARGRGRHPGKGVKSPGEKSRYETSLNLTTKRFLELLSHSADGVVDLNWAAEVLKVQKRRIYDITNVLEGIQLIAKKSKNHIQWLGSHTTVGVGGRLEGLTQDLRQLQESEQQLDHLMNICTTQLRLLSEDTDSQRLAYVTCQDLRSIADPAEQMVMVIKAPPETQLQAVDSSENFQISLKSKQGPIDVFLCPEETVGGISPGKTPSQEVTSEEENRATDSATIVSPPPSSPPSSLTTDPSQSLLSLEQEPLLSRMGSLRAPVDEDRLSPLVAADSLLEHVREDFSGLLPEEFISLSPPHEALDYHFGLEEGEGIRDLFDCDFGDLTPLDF
Chain of Signal transducer and activator of transcription 3 (Homo sapiens) (P40763 whole entry, looked up, the tested form may be a part): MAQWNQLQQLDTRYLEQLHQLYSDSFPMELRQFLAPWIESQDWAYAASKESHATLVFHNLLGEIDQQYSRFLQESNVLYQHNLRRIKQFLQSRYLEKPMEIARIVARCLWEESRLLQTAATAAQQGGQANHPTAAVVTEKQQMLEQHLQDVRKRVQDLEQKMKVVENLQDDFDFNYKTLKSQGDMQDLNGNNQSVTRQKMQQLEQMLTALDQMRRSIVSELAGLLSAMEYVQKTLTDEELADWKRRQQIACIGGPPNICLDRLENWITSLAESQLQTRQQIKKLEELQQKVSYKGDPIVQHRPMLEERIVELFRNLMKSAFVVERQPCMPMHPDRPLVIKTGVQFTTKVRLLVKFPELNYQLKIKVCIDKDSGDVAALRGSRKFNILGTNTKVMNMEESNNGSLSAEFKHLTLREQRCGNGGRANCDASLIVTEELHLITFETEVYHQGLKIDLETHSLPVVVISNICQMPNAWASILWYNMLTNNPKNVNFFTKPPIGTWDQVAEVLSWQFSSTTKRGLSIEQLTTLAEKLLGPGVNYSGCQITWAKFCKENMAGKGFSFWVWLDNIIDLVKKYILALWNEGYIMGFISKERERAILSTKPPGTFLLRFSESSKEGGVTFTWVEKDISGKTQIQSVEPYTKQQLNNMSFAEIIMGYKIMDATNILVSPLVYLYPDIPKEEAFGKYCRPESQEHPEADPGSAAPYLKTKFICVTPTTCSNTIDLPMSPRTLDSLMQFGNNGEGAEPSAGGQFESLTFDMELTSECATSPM
Chain of Transcription factor Sp1 (Homo sapiens) (P08047 whole entry, looked up, the tested form may be a part): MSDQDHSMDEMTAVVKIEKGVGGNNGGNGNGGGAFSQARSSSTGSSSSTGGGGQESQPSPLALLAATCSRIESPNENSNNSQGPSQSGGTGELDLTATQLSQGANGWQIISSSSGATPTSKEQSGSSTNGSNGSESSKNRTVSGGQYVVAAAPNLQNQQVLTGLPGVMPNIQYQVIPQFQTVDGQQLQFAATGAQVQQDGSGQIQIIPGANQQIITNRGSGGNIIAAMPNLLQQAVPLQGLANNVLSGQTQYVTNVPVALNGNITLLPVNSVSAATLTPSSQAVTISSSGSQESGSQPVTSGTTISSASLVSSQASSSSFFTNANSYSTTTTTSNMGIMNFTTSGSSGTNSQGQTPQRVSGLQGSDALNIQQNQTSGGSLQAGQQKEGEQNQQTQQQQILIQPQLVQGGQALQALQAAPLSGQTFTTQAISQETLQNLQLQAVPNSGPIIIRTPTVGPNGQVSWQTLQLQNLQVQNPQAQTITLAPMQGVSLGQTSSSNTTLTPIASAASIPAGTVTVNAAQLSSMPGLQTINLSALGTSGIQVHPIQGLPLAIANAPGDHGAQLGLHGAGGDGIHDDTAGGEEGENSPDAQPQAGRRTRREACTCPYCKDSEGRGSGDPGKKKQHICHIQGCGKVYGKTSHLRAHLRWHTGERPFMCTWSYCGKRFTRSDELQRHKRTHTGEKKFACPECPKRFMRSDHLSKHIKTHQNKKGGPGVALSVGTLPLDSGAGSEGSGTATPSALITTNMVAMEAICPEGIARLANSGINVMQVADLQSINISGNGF
Chain of Myc proto-oncogene protein (Homo sapiens) (P01106 whole entry, looked up): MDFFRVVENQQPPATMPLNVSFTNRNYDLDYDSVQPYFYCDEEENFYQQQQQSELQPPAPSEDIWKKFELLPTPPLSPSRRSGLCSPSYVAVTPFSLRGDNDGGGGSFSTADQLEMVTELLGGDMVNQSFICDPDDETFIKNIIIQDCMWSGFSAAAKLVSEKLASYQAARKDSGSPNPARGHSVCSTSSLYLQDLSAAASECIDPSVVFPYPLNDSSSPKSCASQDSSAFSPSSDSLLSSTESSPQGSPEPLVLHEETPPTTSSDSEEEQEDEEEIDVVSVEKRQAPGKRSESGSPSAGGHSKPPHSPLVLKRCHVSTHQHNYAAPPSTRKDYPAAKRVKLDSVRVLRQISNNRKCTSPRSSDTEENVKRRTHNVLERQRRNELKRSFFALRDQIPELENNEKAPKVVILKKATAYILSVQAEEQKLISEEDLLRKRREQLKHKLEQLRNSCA

As to `COc1ccc(CO)cc1`, the outcome in assay [1], in assay [2], in [3], in assay [4], in assay [5] and in assay [6] was inactive. Also, the call in assay [7], in [8], in [9], in assay [10], in assay [11] and in [12] was inactive. In addition, the outcome in [13], in [14], in assay [15], in assay [16], in [17] and in assay [18] was inactive. The call in assay [19] and in [20] was inactive.

For the compound `S=c1[nH]c2ccccc2[nH]1`, the outcome in assay [1], in assay [2], in assay [3], in assay [4], in [5] and in assay [6] was inactive. Moreover, the compound was called inactive in assay [7], in assay [8], in [9], in assay [10], in assay [11] and in [12]. The compound was classed as inactive in assay [13], in [14], in assay [15], in [16], in [17] and in [18]. The outcome in assay [19] and in assay [20] was inactive.

On to `CCOC(=O)NC(=S)Nc1ccccc1NC(=S)NC(=O)OCC`, for which the result in assay [1], in [2], in assay [3], in assay [4], in assay [5] and in [6] was inactive. Also, the result in assay [7], in [8], in assay [9], in assay [11], in assay [12] and in assay [13] was inactive. The compound was classed as inactive in assay [14], in assay [15], in assay [16], in [17], in [18] and in assay [19]. The compound was called inactive in assay [20]. Besides, the AC50 in [10] was 1.68 µM (active).

`O=S(=O)(O)O`: the outcome in [1], in assay [2], in [3], in assay [4], in assay [5] and in [6] was inactive. Moreover, the result in [7], in assay [8], in assay [9], in assay [10], in assay [11] and in assay [12] was inactive. Besides, the result in [13], in assay [14], in assay [15], in assay [16], in [17] and in [18] was inactive. The compound was classed as inactive in assay [19] and in [20].

`CN(C)N`: the result in assay [1], in [2], in assay [3], in assay [4], in assay [5] and in assay [6] was inactive. The result in [7], in assay [8], in assay [9], in assay [10], in [11] and in assay [12] was inactive. The outcome in assay [13], in assay [14], in assay [15], in assay [16], in assay [17] and in assay [18] was inactive. Moreover, the result in assay [19] and in [20] was inactive.

As for `O=C(CCN1CC1)OCC(CO)(COC(=O)CCN1CC1)COC(=O)CCN1CC1`, the outcome in assay [1], in assay [2], in [3], in [4], in [5] and in assay [6] was inactive. Besides, the result in assay [7], in assay [8], in [9], in [10], in assay [11] and in [12] was inactive. In addition, the compound was classed as inactive in [13], in assay [14], in assay [15], in [16], in [17] and in assay [18]. The result in assay [19] and in assay [20] was inactive.

`O=C(CCl)c1ccccc1`: the result in assay [1], in [4], in [6], in assay [7], in assay [9] and in [10] was inactive. In addition, the compound was called inactive in [11], in [12], in assay [13], in assay [14], in assay [15] and in assay [16]. Besides, the outcome in assay [17], in assay [18], in [19] and in [20] was inactive. Further, the concentration at half-maximal activity (AC50) is 21.1 µM (active) in assay [2], 18.9 µM (active) in assay [3], 16.2 µM (active) in assay [5] and 18.8 µM (active) in assay [8].
